Measurements reported in PubChem BioAssay (NCI).
This is part of a sample that, as a whole, favours compounds with a hit. Of some 79,000 tested, about 15% had one in any assay. A number with no mark means an inactive call. Calls of active or inactive are those of the source. Cut-off read from the data, not from the text of the source: active = growth inhibition above about 70%; inactive = the rest.

Key:
[1] = NCI Yeast Anticancer Drug Screen. Data for the rad50 strain (AID 155);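 note: 0% = growth of vehicle-only cultures of the same strain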; conditions: S. cerevisiae rad50 strain growth inhibition; at 50.0 µM; hits give high values
Outline: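 Relative growth inhibition (compound vs vehicle) was measured in yeast with a defined repair-gene alteration.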

[2] = NCI Yeast Anticancer Drug Screen. Data for the mec2-1 strain (AID 157); conditions: S. cerevisiae mec2-1 strain, at 50.0 µM, hits give high values
Outline: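 Each compound was tested on mec2-1 yeast, a strain altered in DNA damage repair or cell cycle control. Growth inhibition is reported relative to vehicle.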

[3] = NCI Yeast Anticancer Drug Screen. Data for the sgs1 mgt1 strain (AID 161);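 note: 0% = growth of cultures given vehicle only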; conditions: S. cerevisiae sgs1 mgt1 strain, at 50.0 µM, hits give high values
Outline: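 Genetically altered yeast, compound exposure, growth inhibition relative to vehicle.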

[4] = NCI Yeast Anticancer Drug Screen. Data for the cln2 rad14 strain (AID 165);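 note: 0% = growth equal to vehicle treated cultures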; conditions: S. cerevisiae cln2 rad14 strain, at 50.0 µM, hits give high values
Outline: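 Test compounds were added to cln2 rad14 yeast cultures; inhibition of growth was then determined by comparison with vehicle treatment.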

[5] = NCI Yeast Anticancer Drug Screen. Data for the bub3 strain (AID 167); conditions: S. cerevisiae bub3 mutant strain, at 50.0 µM, hits give high values
Outline: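 Screening used yeast with an engineered genetic alteration affecting cell cycle control. Compound-exposed cultures were compared with vehicle cultures, and reduced growth was taken as inhibition.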

[6] = NCI Yeast Anticancer Drug Screen. Data for the mlh1 rad18 strain (AID 175); conditions: S. cerevisiae mlh1 rad18 strain growth inhibition; at 50.0 µM; hits give high values
Outline: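 Inhibition values reflect reduced growth of mutant yeast versus vehicle-treated controls following compound exposure; the mutations affect DNA damage repair.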

SMILES	growth inhibition [1] [%]	growth inhibition [2] [%]	growth inhibition [3] [%]	growth inhibition [4]	growth inhibition [5] [%]	growth inhibition [6] [%]
Cc1ccc(S(=O)(=O)Nc2cccc3c(=O)[nH]cnc23)cc1	1.6	-13.8	1.2	-37.2%	10.3	18.8
CC(C)(C#N)CCCCC(N)=O	-1.4	-13.4	-12.2	-6.1%	-19.1	-10.7
C#CC(C)(CC)OC(C)=O (stereo not drawn)	44.3	-16.4	7.6	-23%	19.9	20.3
COc1cc2c[n+]3ccc4ccccc4c3c(N)c2cc1OC	16	-8.2	-10.6	15.8%	5.9	-4.85
CC1=C(C)Cc2c(-c3ccccc3)oc(-c3ccccc3)c2C1	-13.3	-12.4	0.7	25.8%	-7.95	-16.4
O=C(N/N=C\c1ccc(Cl)cc1Cl)c1ccccc1S	-59.4	6.45	-4.55	-0.2%	-13.2	5
O=C1c2ccccc2OCC1CS(=O)(=O)CC1COc2ccccc2C1=O (stereo not drawn)	-9.5	9.7	-5.45	16.2%	-0.5	7.4
CC(=O)N1Cc2c(cc(C)[nH]c2=O)C1=O	9	10.5	6.45	10.7%	1.05	7.65
CCOC(=O)C1=C(Nc2ccccc2)OC/C1=N\NC(=O)Cc1ccccc1	-6.75	-23.7	-1.6	0.85%	10.2	-19.1
C=C(NC(C)=O)C(=O)O	-4.65	-7.4	-11	4.5%	10.9	4.15
CCOC(=O)C1=C(C(C)=O)C(c2cccc([N+](=O)[O-])c2)C(C(C)=O)=C(C(=O)OCC)N1	-1.8	4.05	-8.8	-2.8%	-13.6	7.25
CN(C)Cc1cc(C(=O)O)ccc1O	10.1	13.1	9.45	-29%	2.85	-0.75
O=[N+]([O-])c1ccc(/C(CBr)=N/N2CCCCCC2)cc1	-1.05	-16.9	-19.7	7.9%	-15.8	-4.55
CCOc1c(OC)ccc(C(C)=O)c1O	-17.8	-15.2	-22.1	-2.35%	3	-17.2
CCC/C=N/NS(=O)(=O)c1ccc(C)cc1	32.1	15.7	30.8	11.8%	-29.9	12.6
CCN1CC(C(=O)NC(C)C(=O)O)Cc2ccccc21 (stereo not drawn)	7.2	-1.25	9.15	-31%	1.45	-8
CSc1nc2nc[nH]c2c(=O)[nH]1	3.45	0.3	-16.2	-14.2%	-1.85	-3.65
CCOC(=O)C(O)Cc1cnc2ccccc2n1 (stereo not drawn)	-1.45	-13.3	-12.3	-13.3%	-11.1	7.55
NC1=NN(c2c(Cl)cc(Cl)cc2Cl)C(=O)C1	21.9	-3.8	17.6	33.3%	33	39.6

SMILES	growth inhibition [1] [%]	growth inhibition [2] [%]	growth inhibition [3] [%]	growth inhibition [4]	growth inhibition [5] [%]	growth inhibition [6] [%]
COCCn1nc(-c2ccc(Cl)cc2)c(-c2ccc(Cl)cc2)c(C(C)=O)c1=O	12.2	-5.15	0.9	9.05%	-1.7	-7.85
Cc1cc2c(cc1Cl)SC(NNc1ccc([N+](=O)[O-])cc1)=NS2(=O)=O	34.6	2.4	4.6	-7.85%	-19.6	26.9
C=CCOCc1ccc(C(C)(C)CC(C)(C)C)cc1	-5.25	13.5	8.6	-75.5%	16.1	15.7
O=C(O)CC(O)C(F)(F)F (stereo not drawn)	17.4	0.45	1.95	8.65%	5.3	26.5
Nc1nc(O)c(N)c(=O)[nH]1	-18.2	-16.9	-15.8	-17.8%	-4.05	-20.9
CN(C)Cc1ccccc1C(=C(c1ccccc1)c1ccccc1)c1ccccc1	-15.1	-4.65	-8	-23.6%	-0.8	-10.9
CCOC(=O)C(C)(NC(=O)c1ccc(NCc2ccc3nc(NC(=O)c4ccccc4)nc(NC(=O)c4ccccc4)c3c2)cc1)C(=O)OCC	-4.1	-24	7.5	-24.1%	-16.5	-8.45
O=C1CC(c2ccccc2)OC(c2ccccc2Cl)C1 (stereo not drawn)	-1.25	-8.35	-39.5	-20.7%	-5.85	9.1
NC(=O)NN/C=C(/C=Nc1ccccc1)[N+](=O)[O-]	17.4	7.35	1.2	5.35%	6.55	0.95
NC(CCOCCP(=O)(O)CCC1C=CC=CC1)C(=O)O (stereo not drawn)	-9.6	-31.7	-29.1	5.6%	-21.3	-19.9
COC(=O)c1c([N+](=O)[O-])ncn1[C@H]1OC[C@@H](OC(C)=O)[C@@H](OC(C)=O)[C@@H]1OC(C)=O	-24.8	-8.6	-20.9	-0.8%	-5.5	1.55
Cc1nc2c3c4c(sc3nc(C)n2n1)CCCC4	1	10.3	22.2	80.4% (active)	7.3	12
CN(C)C(=S)/N=c1\ss/c(=N\C(=S)N(C)C)n1C1CCCCC1	15	9.35	13.4	-23.1%	-18.6	22.2
CC1C(c2ccccc2)=CCON1c1ccccc1 (stereo not drawn)	-2.9	-16.6	-24.4	13.4%	-3.75	-28.1
O=C1C2=C(c3ccccc31)C(c1ccc(F)cc1)N1C(=O)CCSC1=N2 (stereo not drawn)	45.1	19.1	63	40.1%	48.6	56.1
O=C1c2c(c3c4ccccc4[nH]c3c3[nH]c4ccccc4c23)C(=O)N1Cc1ccccc1	-9.4	-5.95	4.95	-6.6%	-5.45	10.2
CCOc1ccc(NC(=O)/C(CC(=O)c2sc(Nc3ccc(C)cc3)nc2C)=N\NC(N)=S)cc1	-33.3	3.15	8.95	-49.6%	-11.4	-35.5
CCO/C(O)=C(/C#N)C(=O)NC1=NCCCCC1	6.15	8.25	4.75	-43%	4.65	16.4
CCCCNc1ncnc2c1cnn2C	-3.2	18.9	-28.2	-11.9%	-7.1	-4.3
